# Screening results deposited in PubChem by several laboratories.
# CYP2C9 act: activators of human CYP2C9. activation factor at 5 µM. P11712. 96,000 compounds, 1.4% hits. recombinant CYP2C9, luciferin-H conversion, luminescence; hits give high values; factor 1 = untreated enzyme, 0 = blocked;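 active = activation factor of 2 or more for CYP2C9 at a 5 µM dose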
# CYP2C9 inhib: blocks human cytochrome P450 2C9; AID 777; 96,000 compounds, 20% hits; inhibition, % at 5 µM; CYP2C9 Supersomes, luciferin-H conversion, luminescence; P11712;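 active = blocking of liver enzyme CYP2C9 beyond about 50% at 5 µM, limit read from the data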
# Cav32 inh: inhibitors of human Cav3.2 T-type calcium channel; O95180; Cav3.2-expressing cells, Fluo-4 calcium fluorescence FDSS; hits give low values; B-score at 10 µM; 100,000 compounds, 4% hits;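 active = single-dose well whose peak fluorescence ratio is a statistical outlier from its plate by either plate-standardised score or position-corrected B-score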
# CYP2C19 inhib: human CYP2C19 inhibition | P33261 | CYP2C19 Supersomes, luciferin-H EGE luminescence, 30 min | inhibition, % at 5 µM | 96,000 compounds, 21% hits | AID 778;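 active = CYP2C19 inhibition above a set limit at 5 µM in the primary screen, cut at about 50% in these data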
# CYP2C19 act: cytochrome P450 2C19 (human) activation; recombinant CYP2C19, luciferin-H EGE luminescence; hits give high values; 0 = fully inhibited enzyme, 1 = untreated enzyme; activation factor at 5 µM; P33261; 96,000 tested, under 10 active;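 active = activation factor of at least 2 at 5 µM in the primary screen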
# A number is an active result; – = inactive; · = no result shown. Most compounds without a hit are left out; they make up all but 27% or so of the library.
SMILES,CYP2C9 act,CYP2C9 inhib,Cav32 inh,CYP2C19 inhib,CYP2C19 act
COC(=O)C1=C(C)N=C2SC(C#N)=C(N)N2C1c1cccc(OC)c1 (centres undefined),–,91.7,–,96.0,–
O=C(COC(=O)Cc1ccsc1)NC1CCCCCC1,–,–,–,73.8,–
COc1ccc(-c2nnc(NC(=O)c3cc(Cl)ccc3Cl)o2)cc1,–,–,-5.24,–,–
CCOc1ccc(NC(=O)N(CCN(C)C)C(C)c2ccncc2)cc1 (centres undefined),–,–,–,–,–
Cn1nc(C(F)(F)F)c(C#N)c1N1CCN(c2ccccc2)CC1,–,72,–,69,–
CCCC[C@@H]1C[C@H]1[C@@H](NC(=O)c1cccs1)c1ccc(C(F)(F)F)cc1,·,·,–,·,·
C#CCOCCOCCOCCNc1nc(N2CCN(C(=O)C([C@@H](C)CC)n3cc(C(N)Cc4ccc(O)cc4)nn3)CC2)nc(N2CCN(C(=O)[C@H](CCC(=O)O)n3cc(C(N)[C@H](C)CC)nn3)CC2)n1 (some centres undefined),·,·,–,·,·
CS(=O)(=O)N(CC(=O)Nc1ccccc1Sc1ccccc1)C1CCCCC1,–,–,-5.88,–,–
COc1ccc(S(=O)(=O)N(CCc2ccccc2)CC(=O)O)cc1C,–,73,–,62,–
Cc1c(NC(=O)CSc2nc3ccccc3s2)c(=O)n(-c2ccccc2)n1C,–,–,–,–,–
COC(=O)c1ccc(NC(=O)CNS(=O)(=O)c2cccs2)cc1,–,–,–,65,–
CC(=O)OC1COC(OC2C(O)C(C)OC(OC3C(OC4CCC5(C)C(CCC6(C)C5CC=C5C7CC(C)(C)CCC7(C(=O)O)CCC56C)C4(C)CO)OCC(O)C3O)C2O)C(O)C1OC(C)=O (centres undefined),·,·,-5,·,·
O=c1[nH][nH]c(-c2ccccc2)c1C=Nc1cccc(Cl)c1,–,–,–,52.8,–
CCOc1ccc(CC(=O)Nc2sc(Cc3ccccc3)cc2C(N)=O)cc1OCC,–,–,–,–,–
O=C(Nc1ccccc1)OCc1cc(-c2ccccc2Cl)on1,–,–,·,–,–
COc1ccc(CCNC(=O)Cc2ccc(OCc3ccccc3)c(OC)c2[N+](=O)[O-])cc1OCc1ccccc1,–,90,·,74,–
Cc1cccc(-n2c(C)cc(/C=N/NC(=O)c3ccc(CN4CCOCC4)cc3)c2C)c1,–,76.9,–,–,–
Cc1ccc(NC(=O)C(=O)c2c(-c3ccccc3)cc3ccccn23)cc1S(=O)(=O)N1CCOCC1,–,–,–,88,–
COc1cccc2c(=O)n(CC(=O)N3CCN(c4ccccc4)CC3)ccc12,·,·,–,·,·
O=c1c2ccccc2nc(SCc2cn3ccsc3n2)n1-c1ccccc1F,–,99,–,77,–
COC(C[C@H]1O[C@H]1[C@@H](O)[C@@H](C)OCc1ccccc1)OC,·,·,–,·,·
COC(/C=C/Nc1ccc(C)cc1)=C(C#N)C#N,–,–,–,–,–
Cc1nonc1OCC(C)(COc1nonc1C)NC(=O)c1ccc(Cl)cc1,·,·,-4.2,·,·
COc1ccccc1-c1ccc(=O)n(CC(=O)NC(C)(C)C)n1,–,–,–,–,–
COC(=O)c1[nH]c2ccc(Cl)cc2c1NC(=O)C1CC1,–,–,·,–,–
SMILES,CYP2C9 act,CYP2C9 inhib,Cav32 inh,CYP2C19 inhib,CYP2C19 act
O=C(Nc1ccccc1)c1ccc(S(=O)(=O)NCC2CCCO2)cc1 (centres undefined),–,–,–,–,–
COc1ccc(S(=O)(=O)NCc2ccccn2)cc1Cl,3.2,–,–,92,–
O=c1cc(O)nc(SCc2ccccc2)n1-c1ccc(F)cc1,–,–,–,–,–
COc1ccc(-c2noc(CCC(=O)N3CCN(c4cccc(C(F)(F)F)c4)CC3)n2)cc1,–,83,-4.8,70,–
O=S1(=O)c2ccccc2N=NN1Cc1cc(Cl)cc(Cl)c1,–,54,–,–,–
CC(C)C(C)NC(=O)CSc1nc2scc(-c3ccco3)c2c(=O)n1-c1ccccc1 (centres undefined),–,–,-5.4,–,–
Cc1ccc(NC(=O)N/C=C/c2ccco2)cc1C,–,–,–,–,–
O=C(COc1ccc(Br)cc1)Nc1ccncc1,–,97,–,100,–
CC(C)Oc1ccc(C(=O)O)c(C(=O)O)c1,–,–,–,–,–
O=C(COC(=O)C1COc2ccccc2O1)NC(=O)NC1CCCCC1 (centres undefined),–,–,–,–,–
Oc1ccccc1CNn1cnnc1,–,–,–,–,–
CCCS(=O)(=O)c1c(S(=O)(=O)CCC)c2cc(CC)ccn2c1C(=O)OC,–,–,–,–,–
COc1ccc(Cl)cc1S(=O)(=O)n1ccnc1C(C)C,–,–,–,74,–
CCn1c(C2CC(=O)N(c3ccc(C)c(C)c3)C2)nc2ccccc21 (centres undefined),–,–,–,53,–
CC(C)CCC(CCN1CCOCC1)c1ccc2c(c1)OCO2 (centres undefined),–,51,–,95,–
O=C(C1CCN(S(=O)(=O)c2ccc(F)cc2)CC1)N1CC=C(c2ccccc2)CC1,–,–,–,–,–
Cc1cc(N2CCCC2=O)cc(C)c1CN1C(=O)c2ccccc2C1=O,·,·,–,·,·
CCOC(=O)c1cccc(N2C(=O)C3C(C2=O)C2C=CC3C23CC3)c1 (centres undefined),–,–,–,–,–
C=C1/C(=C\C=C2/CCC[C@]3(C)[C@@H]([C@H](C)CCCC(C)(C)O)CC[C@@H]23)C[C@@H](O)C[C@@H]1O,·,·,–,·,·
COc1cc(NC(=O)c2ccc(Br)o2)ccc1NC(=O)c1ccccc1Cl,–,77,–,98,–
O=C(CSc1c(Cl)cccc1Cl)N1CCC(c2nc3ccccc3s2)CC1,–,–,·,–,–
COC(=O)C1=C[C@@H](C(=O)OC)[C@@H]2C3=C(C(=O)C2(C)C)[C@H](C)n2c(=O)n(-c4ccccc4)c(=O)n2[C@@H]3C1,·,·,–,·,·
O=C(c1ccc(CS(=O)(=O)c2cccc(C(F)(F)F)c2)o1)N1CCN(c2ccccn2)CC1,–,60.3,–,53.5,–
COc1cccc(-n2nnc3c(=O)n(CC(=O)N4CCCc5ccccc54)cnc32)c1,–,–,–,–,–
Cc1ccc(C)c(OCCn2cc(/C=C(\C#N)C(=O)NCc3cccs3)c3ccccc32)c1,–,78,–,–,–
SMILES,CYP2C9 act,CYP2C9 inhib,Cav32 inh,CYP2C19 inhib,CYP2C19 act
Cc1cc2n(n1)C(c1sccc1C)Nc1c(C)cccc1-2 (centres undefined),–,–,–,–,–
CCCn1c(N)c(C(=O)CN2CCN(S(=O)(=O)c3cccs3)CC2)c(=O)[nH]c1=O,–,–,–,–,–
CN1C(=O)N2CN(C3CCCCC3)CN3C(=O)N(C)C1C23 (centres undefined),–,–,–,–,–
Cc1nc(SCC(C)C)[nH]c(=O)c1Cc1ccccc1,–,–,–,59,–
Cc1ccccc1N(CC(=O)NCCc1ccccc1)C(=O)c1ccc(N2CCCC2)nc1,–,95.0,-4.77,56.9,–
COCC(C)NS(=O)(=O)c1ccc(OC)cc1 (centres undefined),–,–,–,61,–
Cc1ccc(CNc2ccc(CNc3ncn[nH]3)cc2)cc1,–,62.7,–,76.7,–
O=P(CCCCCCCCCP(=O)(c1ccccc1)c1ccccc1)(c1ccccc1)c1ccccc1,–,99.1,-9.56,80.1,–
COCCCN1CN(S(=O)(=O)c2ccc(Cl)cc2)c2nc3ccccc3nc21,–,99.4,–,98.3,–
CCC(=O)N1CCCc2cc(S(=O)(=O)N3CCN(c4ncccn4)CC3)ccc21,–,95.6,–,98.2,–
